Data on five molecules can be found in PubChem BioAssay (NCATS).

Structures are written as SMILES. Records with an inconclusive call do not appear. Values without a mark were called inactive. Calls follow the shape of the dose curve; as a rule, active = well fitted curve in the direction sought with a large enough effect in the signal ratio, with a control signal flat (not every such curve was filed as active); inconclusive = small, poorly fitted or top-dose-only effect, or effect the other way, or a change in a side signal; inactive = no such curve, though single readings can be large or run the other way; the % refers to the signal ratio.

Chain of Tyrosine-protein phosphatase non-receptor type substrate 1 (Homo sapiens) + Leukocyte surface antigen CD47 (Homo sapiens) (P78324 whole entry, looked up, the tested form may be a part): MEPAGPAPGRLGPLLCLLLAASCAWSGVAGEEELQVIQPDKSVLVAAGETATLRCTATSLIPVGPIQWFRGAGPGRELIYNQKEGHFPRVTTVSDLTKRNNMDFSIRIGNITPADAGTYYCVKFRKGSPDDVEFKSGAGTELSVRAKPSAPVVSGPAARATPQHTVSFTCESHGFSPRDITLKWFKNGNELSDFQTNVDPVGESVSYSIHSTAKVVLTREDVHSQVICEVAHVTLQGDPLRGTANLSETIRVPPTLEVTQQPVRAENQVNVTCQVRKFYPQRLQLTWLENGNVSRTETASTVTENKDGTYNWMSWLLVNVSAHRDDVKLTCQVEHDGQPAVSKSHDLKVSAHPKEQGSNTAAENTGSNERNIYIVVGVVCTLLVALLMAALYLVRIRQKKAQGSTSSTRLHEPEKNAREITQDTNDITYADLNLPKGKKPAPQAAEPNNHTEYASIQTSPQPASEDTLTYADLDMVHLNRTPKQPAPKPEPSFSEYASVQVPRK
Chain of Tyrosine-protein phosphatase non-receptor type substrate 1 (Homo sapiens) + Leukocyte surface antigen CD47 (Homo sapiens) (Q08722 whole entry, looked up, the tested form may be a part): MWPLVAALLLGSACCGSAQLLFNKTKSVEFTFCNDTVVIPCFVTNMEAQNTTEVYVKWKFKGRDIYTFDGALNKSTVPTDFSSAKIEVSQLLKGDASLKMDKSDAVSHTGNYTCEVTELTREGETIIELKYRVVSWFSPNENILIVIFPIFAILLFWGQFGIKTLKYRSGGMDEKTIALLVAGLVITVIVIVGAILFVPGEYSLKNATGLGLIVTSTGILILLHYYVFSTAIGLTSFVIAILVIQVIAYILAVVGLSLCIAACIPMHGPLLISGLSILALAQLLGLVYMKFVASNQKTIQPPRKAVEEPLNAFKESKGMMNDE

This test addresses Tyrosine-protein phosphatase non-receptor type substrate 1 (Homo sapiens) + Leukocyte surface antigen CD47 (Homo sapiens) (UniProt P78324+Q08722). Nature of the test: CD47-SIRPalpha protein protein interaction - LANCE assay qHTS validation (AID 1347057). Also: 0% is about no effect. The conditions noted are these: Recombinant CD47-His / biotin-SIRPalpha, TR-FRET ratio; series mostly up to 38.3 µM; activity change, negative = inhibition: at the top concentration. In short, it runs like this:
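Inhibition of soluble CD47/SIRPalpha ectodomain association by titrated compounds, measured as 665/615 nm time-resolved FRET ratio after sequential 30 min room-temperature incubations.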
(In TR-FRET formats the signal depends on donor and acceptor labels being close together.)
Regarding `CCC(=O)c1ccc2c(c1)N(CCCN(C)C)c1ccccc1S2`, the “activity change, negative = inhibition” value was 1.14%. On to `COc1ccc(CCN(C)CCCC(C#N)(c2cc(OC)c(OC)c(OC)c2)C(C)C)cc1OC` (stereo not given), for which the “activity change, negative = inhibition” value was 1.63%.

As for `c1cnc(N2CCN(Cc3ccc4c(c3)OCO4)CC2)nc1`, the “activity change, negative = inhibition” value is 1.77%. Turning to `CCOC(=O)c1cnc2c(cnn2CC)c1NN=C(C)C`, the “activity change, negative = inhibition” value was 1.07%. For the molecule `CCc1cccc(N(C)C(N)=Nc2cccc3ccccc23)c1`, the “activity change, negative = inhibition” value is 1.1%.
